Data on 37 compounds can be found in PubChem BioAssay (NCATS).

For assay [1], the target named is phosphoglycerate mutase (Leishmania major) (UniProt Q4Q090). In words: qHTS Validation Assay to Find Inhibitors of Phosphoglycerate Mutase (AID 504548). Also: series mostly up to about 58 µM. In a few lines:
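Lm PGAM 1.25nM final; 100 mM TEA pH 7.6, 5 mM MgCl2, 0.01% Tween-20; 45 min RT; Kinase-GloPlus, 10 min; end-point luminescence. Enzyme-free wells as negative controls.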

Assay [2] concerns the target Ubiquitin carboxyl-terminal hydrolase 1 (Homo sapiens) (UniProt O94782). In words: Inhibitors of USP1/UAF1: Pilot qHTS (AID 504865). Also: nearly all actives have a fitted effect of over 35% in size. Also: potency is read from the fitted curve at half-maximal effect. In a few lines:
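USP1/UAF1 complex at 1 nM preincubated 15 min at room temperature with compound, then Ub-Rho substrate added at 150 nM final. Fluorescence (480/540 nm) read kinetically in 50 mM HEPES pH 7.8, 0.5 mM EDTA, 1 mM TCEP, 0.1 mg/ml BSA, 0.01% Tween-20.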

Assay [3] is described as follows: qHTS for Inhibitors of ATXN expression: Validation of Cytotoxic Assay (AID 588349). Also: potency is read from the fitted curve at half-maximal effect. The essentials: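 HEK293 cells treated with titrated compound for 72 hr at 37 degrees C; viability read as intracellular ATP by CellTiter Glo luminescence.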
Assay [4] in a line: qHTS for Inhibitors of ATXN expression: Validation (AID 588378). Also: nearly all actives have a fitted effect of over 75% in size. Also: potency is read from the fitted curve at half-maximal effect. In a few lines:
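HEK293 cells carrying ATXN2-firefly luciferase reporter, treated with compound 24 h at 37 °C. Viability read first by CellTiter-Fluor (405/525 nm), then reporter expression by Bright-Glo luminescence; controls were a known ATXN2 expression inhibitor and a luciferase inhibitor.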

Assay [5] concerns the target Bile acid receptor (Homo sapiens) (UniProt Q96RI1). In words: qHTS assay for small molecule antagonists of farnesoid X receptor signaling (AID 588526; calls by dose curve). In a few lines: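 Antagonist mode: titrated compounds tested against chenodeoxycholic acid stimulation (normalized to 50 uM CDCA and DMSO) in GeneBLAzer HEK293T cells for 16 h. Beta-lactamase read by CCF4 fluorescence; IC50 from Hill fits.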

Assay [6] in a line: Validation screen for small molecules that induce DNA re-replication in SW480 colon adenocarcinoma cells (AID 504364). In a few lines:
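SW480 cells (250/well) exposed 48 h at 37 C, 5% CO2, then Hoechst-stained 40 min. Nuclear DNA content imaged by fluorescence scanning (405 nm excitation, 500-530 nm emission); re-replication scored as increased nuclei with elevated intensity.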

In assay [7] the target is Peptidyl-prolyl cis-trans isomerase NIMA-interacting 1 (Homo sapiens) (UniProt Q13526). The assay is described as follows: qHTS Validation Assay to Find Inhibitors of Pin1 (AID 504536; active = well fitted inhibition curve with a large enough effect in the polarisation, with a control signal flat, not every such curve was filed as active; the % refers to the polarisation). In a few lines: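 Fluorescence polarization competition: compounds (titration) displace HiFluor-488-labeled Pin1-1b peptide from Pin1 (0.3 uM final) in pH 7.5 HEPES buffer with DTT, 10 min at room temperature; %Activity normalized to no-enzyme wells, curves fitted.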
Chain of Peptidyl-prolyl cis-trans isomerase NIMA-interacting 1 (Homo sapiens) (Q13526 whole entry, looked up): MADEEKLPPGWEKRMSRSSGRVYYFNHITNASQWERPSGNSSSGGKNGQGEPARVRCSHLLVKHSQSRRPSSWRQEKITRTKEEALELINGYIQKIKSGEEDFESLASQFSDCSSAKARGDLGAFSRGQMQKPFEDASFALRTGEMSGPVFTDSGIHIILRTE

Assay [8] has as its target DNA dC->dU-editing enzyme APOBEC-3G (Homo sapiens) (UniProt Q9HC16). The assay is described as follows: qHTS for inhibitors of Vif-A3G interactions: Validation (AID 588379). The essentials: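 HeLa cells stably expressing Vif and A3G-eYFP, 700 cells/well, incubated overnight at 37 deg C, then exposed to compound overnight at 37 deg C. Inhibition of Vif-mediated degradation read as increased yellow fluorescence (Ex 488/Em 500-530) by laser-scanning cytometry.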

Several values for one entry are separate records, joined by “and”; a condition that tells them apart may be missing. Identical values can stand only once. Records with an inconclusive call do not appear. Activity calls are given as the source filed them. Unless noted, calls follow the shape of the dose curve; as a rule, active = well fitted curve in the direction sought with a large enough effect; inconclusive = small, poorly fitted or top-dose-only effect, or another doubt; inactive = no such curve, though single readings can be large; an effect the other way counts as inactive or inconclusive.

Chain of Ubiquitin carboxyl-terminal hydrolase 1 (Homo sapiens) (O94782 whole entry, looked up): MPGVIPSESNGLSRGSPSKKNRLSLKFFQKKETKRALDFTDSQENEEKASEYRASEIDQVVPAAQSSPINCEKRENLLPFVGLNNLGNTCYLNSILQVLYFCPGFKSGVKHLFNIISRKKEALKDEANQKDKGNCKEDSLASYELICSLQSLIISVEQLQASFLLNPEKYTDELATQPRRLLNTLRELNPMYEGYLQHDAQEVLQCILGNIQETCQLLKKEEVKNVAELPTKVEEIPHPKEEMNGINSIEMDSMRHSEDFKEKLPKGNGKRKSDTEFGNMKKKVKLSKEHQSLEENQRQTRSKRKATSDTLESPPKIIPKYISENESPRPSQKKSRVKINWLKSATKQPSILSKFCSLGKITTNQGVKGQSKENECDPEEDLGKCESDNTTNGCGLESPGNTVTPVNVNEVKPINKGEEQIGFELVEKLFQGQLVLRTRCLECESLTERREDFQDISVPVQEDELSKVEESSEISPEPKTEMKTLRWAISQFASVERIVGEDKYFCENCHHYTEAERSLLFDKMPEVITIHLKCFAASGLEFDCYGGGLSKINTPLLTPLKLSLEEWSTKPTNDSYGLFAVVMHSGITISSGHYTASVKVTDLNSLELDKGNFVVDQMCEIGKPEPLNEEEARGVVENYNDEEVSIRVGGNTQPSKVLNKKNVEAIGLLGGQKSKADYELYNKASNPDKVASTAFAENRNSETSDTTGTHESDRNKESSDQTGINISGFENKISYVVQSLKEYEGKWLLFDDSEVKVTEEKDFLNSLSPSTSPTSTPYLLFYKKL
Chain of phosphoglycerate mutase (Leishmania major) (Q4Q090 1-553): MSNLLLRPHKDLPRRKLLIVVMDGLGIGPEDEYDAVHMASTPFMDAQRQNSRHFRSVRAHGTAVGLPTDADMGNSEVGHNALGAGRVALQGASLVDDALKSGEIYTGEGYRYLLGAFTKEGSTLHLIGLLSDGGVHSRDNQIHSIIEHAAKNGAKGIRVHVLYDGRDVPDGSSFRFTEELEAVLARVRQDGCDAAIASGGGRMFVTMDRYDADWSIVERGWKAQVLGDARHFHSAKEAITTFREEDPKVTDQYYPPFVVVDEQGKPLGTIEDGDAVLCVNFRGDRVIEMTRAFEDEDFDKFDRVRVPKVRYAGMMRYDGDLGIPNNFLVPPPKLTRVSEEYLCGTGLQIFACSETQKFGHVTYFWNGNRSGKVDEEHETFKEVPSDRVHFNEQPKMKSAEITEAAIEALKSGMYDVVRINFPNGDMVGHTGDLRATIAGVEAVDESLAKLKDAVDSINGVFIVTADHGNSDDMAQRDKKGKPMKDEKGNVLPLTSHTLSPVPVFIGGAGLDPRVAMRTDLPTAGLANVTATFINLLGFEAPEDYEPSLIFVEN
Chain of DNA dC->dU-editing enzyme APOBEC-3G (Homo sapiens) (Q9HC16 whole entry, looked up): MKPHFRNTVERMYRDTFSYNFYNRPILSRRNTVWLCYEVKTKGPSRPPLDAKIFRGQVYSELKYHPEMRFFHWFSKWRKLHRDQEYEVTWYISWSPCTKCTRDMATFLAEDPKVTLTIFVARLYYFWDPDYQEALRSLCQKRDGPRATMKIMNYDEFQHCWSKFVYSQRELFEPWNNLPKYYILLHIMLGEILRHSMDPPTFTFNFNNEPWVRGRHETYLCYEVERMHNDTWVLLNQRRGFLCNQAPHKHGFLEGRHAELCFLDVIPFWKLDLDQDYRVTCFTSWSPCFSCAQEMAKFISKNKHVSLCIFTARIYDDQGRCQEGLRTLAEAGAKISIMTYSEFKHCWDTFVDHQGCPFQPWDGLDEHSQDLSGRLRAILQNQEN
Chain of Bile acid receptor (Homo sapiens) (Q96RI1 whole entry, looked up): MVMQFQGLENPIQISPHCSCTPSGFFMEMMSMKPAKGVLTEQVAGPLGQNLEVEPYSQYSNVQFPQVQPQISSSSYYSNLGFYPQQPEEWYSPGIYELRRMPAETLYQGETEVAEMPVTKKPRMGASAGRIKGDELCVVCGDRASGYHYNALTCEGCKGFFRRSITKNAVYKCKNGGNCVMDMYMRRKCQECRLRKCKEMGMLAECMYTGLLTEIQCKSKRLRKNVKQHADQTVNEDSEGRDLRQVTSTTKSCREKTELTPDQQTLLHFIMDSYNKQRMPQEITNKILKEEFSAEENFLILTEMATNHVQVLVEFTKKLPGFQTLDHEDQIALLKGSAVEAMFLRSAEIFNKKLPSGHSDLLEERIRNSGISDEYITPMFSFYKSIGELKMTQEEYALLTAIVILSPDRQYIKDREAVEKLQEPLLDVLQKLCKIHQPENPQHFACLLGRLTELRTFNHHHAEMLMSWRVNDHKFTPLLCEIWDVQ

Turning to `N[C@@H](Cc1ccc(O)c(O)c1)C(=O)O`, the call in assay [1] and in assay [5] was inactive. Besides, the Potency entry in assay [2], in assay [3] and in assay [4] was “inactive” throughout.
Take `CC(C)(C)C(=O)OCOP(=O)(COCCn1cnc2c(N)ncnc21)OCOC(=O)C(C)(C)C`: the Potency result in assay [2] is “inactive”.
In the case of `NC(=O)c1cccc(N)c1`, the call in assay [6], in assay [7], in assay [1] and in assay [8] was inactive. For the same compound, the Potency result in assay [2], in assay [3] and in assay [4] was “inactive” in each case.
Take `COc1cc2ncnc(Nc3cccc(Cl)c3)c2cc1OC`: the outcome in assay [6], in assay [7], in assay [1] and in assay [8] was inactive. The Potency entry in assay [2], in assay [3] and in assay [4] was “inactive” each time.
Take `Nc1nc(N)c2nc(CNc3ccc(C(=O)NC(CCC(=O)O)C(=O)O)cc3)cnc2n1` (stereo unspecified): the compound was classed as inactive in assay [6] and in assay [1]. In addition, the Potency result in assay [3] and in assay [4] was “inactive” throughout.
Take `CC1=C(C(=O)O)N2C(=O)[C@@H](NC(=O)C(N)c3ccccc3)[C@H]2SC1` (stereo partly specified): the compound was called inactive in assay [6] and in assay [1]. Besides, the Potency result in assay [2], in assay [3] and in assay [4] was “inactive” throughout.
Turning to `COc1ccc2cc3[n+](cc2c1OC)CCc1cc2c(cc1-3)OCO2`, the Potency result in assay [2] was “inactive”.
As to `CC(C)NCC(O)c1ccc(NS(C)(=O)=O)cc1` (stereo unspecified), the result in assay [6], in assay [7] and in assay [1] was inactive. In addition, the Potency entry in assay [2], in assay [3] and in assay [4] was “inactive” each time.
Take `O=C(O)C1CCCN(CCC=C(c2ccccc2)c2ccccc2)C1` (stereo unspecified): the call in assay [6], in assay [7], in assay [1] and in assay [8] was inactive. For the same compound, the Potency result in assay [2], in assay [3] and in assay [4] was “inactive” in each case.
`CCN1CCCC1CNC(=O)c1cc(S(N)(=O)=O)ccc1OC` (stereo unspecified): the compound was classed as inactive in assay [6], in assay [7], in assay [1] and in assay [8]. Further, the Potency result in assay [2], in assay [3] and in assay [4] was “inactive” each time.
For the compound `NC(=O)c1cccnc1`, the Potency result in assay [2] was “inactive”.
On to `CC1CC2C3CCC4=CC(=O)C=C[C@]4(C)[C@@]3(F)[C@@H](O)C[C@]2(C)[C@@]1(O)C(=O)CO` (stereo partly specified), for which the call in assay [7] and in assay [1] was inactive. The Potency result in assay [2], in assay [3] and in assay [4] was “inactive” throughout.
With `CCCCS(=N)(=O)CCC(N)C(=O)O` (stereo unspecified), the call in assay [6], in assay [7] and in assay [1] was inactive. Also, the Potency result in assay [2], in assay [3] and in assay [4] was “inactive” throughout.
Turning to `CCOC(=O)[C@H](CCc1ccccc1)N[C@H]1CS[C@H](c2cccs2)CN(CC(=O)O)C1=O`, the Potency entry in assay [2] was “inactive”.
The same measure, in the same setting: with `O=NN(CCCl)C(=O)NC1CCCCC1` the entry was “inactive”.
Regarding `NC(=O)c1ccc2[nH]ccc2c1`, the result in assay [7] and in assay [1] was inactive. For the same compound, the Potency entry in assay [2], in assay [3] and in assay [4] was “inactive” in each case.
Turning to `CCN(CC)CCn1c(=O)c(Cc2ccc(OC)cc2)nc2ccccc21`, the outcome in assay [7] and in assay [1] was inactive. Further, the Potency entry in assay [2], in assay [3] and in assay [4] was “inactive” throughout.
Take `CN(C)CCc1c[nH]c2ccc(CS(=O)(=O)N3CCCC3)cc12`: the Potency result in assay [2] is “inactive”.
For the compound `Cc1ccc(S(=O)(=O)N[C@@H](Cc2ccccc2)C(=O)CCl)cc1`, the compound was classed as inactive in assay [6], in assay [7] and in assay [1]. Further, the Potency in assay [2] is 44.7 µM (active); in assay [3] it was 14.1 µM (active); in assay [4], 22.4 µM (active).
As to `CCCN[C@H]1CCc2nc(N)sc2C1`, the Potency entry in assay [2] was “inactive”.
The same measure, in the same setting: to `Nc1nc(N)nc(-c2cc(Cl)ccc2Cl)n1` belongs “inactive”.
The same measure, in the same setting: to `CNS(=O)(=O)Cc1ccc2[nH]cc(CCN(C)C)c2c1` belongs “inactive”.
With `OCc1ccc(-c2nn(Cc3ccccc3)c3ccccc23)o1`, the compound was called inactive in assay [6], in assay [7] and in assay [1]. The Potency result in assay [2] and in assay [3] was “inactive” each time.
Turning to `CC(=O)[C@H]1CC[C@H]2[C@@H]3CCC4=CC(=O)CC[C@]4(C)[C@H]3CC[C@]12C`, the compound was called inactive in assay [6], in assay [7], in assay [1] and in assay [8]. The Potency entry in assay [3] and in assay [4] was “inactive” each time.
As to `CC(=O)Oc1ccccc1C(=O)Nc1ncc([N+](=O)[O-])s1`, in assay [2], the Potency entry is “inactive”.
The same measure, in the same setting: to `COc1ccc(-c2ccc3cc(C(=O)O)ccc3c2)cc1C12CC3CC(CC(C3)C1)C2` belongs 79.4 µM (active).
In the case of `COc1cc2nc(N3CCCN(C)CC3)nc(NC3CCN(Cc4ccccc4)CC3)c2cc1OC`, the compound was called inactive in assay [7] and in assay [1]. The Potency result in assay [2] is “inactive”. The Potency in assay [4] is 7.94 µM (active).
On to `CC(C)(C)NC(=O)[C@H]1CC[C@H]2[C@@H]3CC[C@H]4NC(=O)C=C[C@]4(C)[C@H]3CC[C@]12C`, for which the outcome in assay [6] was inactive.
For the compound `CCN(CC)CC#CCOC(=O)C(O)(c1ccccc1)C1CCCCC1` (stereo unspecified), the call in assay [6], in assay [7] and in assay [1] was inactive. For the same compound, the Potency result in assay [2] and in assay [4] was “inactive” throughout.
Regarding `C[C@]12C=CC(=O)C=C1CC[C@@H]1[C@@H]2C(=O)C[C@@]2(C)[C@H]1CC[C@]2(O)C(=O)CO`, the Potency entry in assay [2] is “inactive”.
Same read-out and setting: to `COC(=O)Nc1nc2ccc(C(=O)c3ccccc3)cc2[nH]1` belongs “inactive”.
The same measure, in the same setting: to `O=C(O)c1cccnc1` belongs “inactive”; to `Cc1ncc([N+](=O)[O-])n1CCO`, “inactive”; to `CCOCC(O)COc1ccc(NC(=O)CC[S+](C)C)cc1` (stereo unspecified), “inactive”.
Regarding `Cc1cc(NS(=O)(=O)c2ccc(N)cc2)no1`, in assay [5], the result was inactive.
As for `CN(C)c1ccc(C(=C2C=CC(=[N+](C)C)C=C2)c2ccc(N(C)C)cc2)cc1`, in assay [2], the Potency was 20 µM (active) and 22.4 µM (active).
For the compound `CCOC(=O)c1ccc(OC(=O)CCCCCN=C(N)N)cc1`, in assay [2], the Potency entry is “inactive”. Further, in assay [8], the result was inactive.
